Screening data deposited in PubChem by Sanford-Burnham Center for Chemical Genomics.
TROY NFkB inh: inhibitors of TROY-dependent NF-kB signaling | AID 1347056 | inhibition, % at 10 µM | Q293 LMP1-TROYcd NF-kB luciferase reporter, 4 h | 360,000 compounds, 0.98% hits;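 active = compounds whose plate-normalised and pattern-corrected inhibition of the luciferase reporter signal at the single screening dose is 50% or more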
TWEAK-Fn14 inh: inhibitors of TWEAK-Fn14 interaction signaling. 360,000 compounds, 2% hits. TWEAK-stimulated Fn14 reporter cells, luciferase luminescence, 8 h. inhibition, % at 10 µM; in the data active = inhibition above about 50%
CF NFkB block: cystic fibrosis NF-kB activation inhibition; 360,000 compounds, 0.86% hits; inhibition, % at 5 µM; AID 588850; KKLEB NF-kB-GFP reporter, PAF-induced, GFP fluorescence overnight;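 active = at least 50% inhibition at 5 µM, scaled per plate between neutral and stimulator controls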;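 also: PAF is a Pseudomonas aeruginosa culture filtrate used as stimulus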
HIF-2a inh: blocks HIF-2a reporter activity | 786-0 RCC cells HIF-2a reporter, luciferase luminescence, overnight | inhibition, % at 18.8 µM | 360,000 compounds, 0.72% hits;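 active = inhibition of the luminescence signal of 40% or more relative to plate controls, in a single-dose primary screen at 18.75 µM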
Peg3 promoter: inhibitors of Peg3 promoter; HeLa PEG-Prom luciferase reporter, luminescence, overnight; inhibition, % at 20 µM; 360,000 compounds, 1.7% hits; AID 588405;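 active = inhibition of at least 50% at 20 µM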
KKLEB cytotox: counter-screen for CF NF-kB inhibitors: cytotoxicity; KKLEB CF airway cells viability, ATPlite luminescence, overnight; active compounds read low; cells stimulated with P. aeruginosa culture filtrate; activity change (cytotoxicity), % at 5 µM; 360,000 compounds, 0.36% hits; AID 602141;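 active = corrected activity change at or below -50% at 5 µM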
Mdm2-MdmX confirm: confirmation of inhibitors of human Mdm2/MdmX interaction, set 2. AID 504601. 740 compounds, 99% hits. inhibition, % at 8 µM. SaOS-2 split-luciferase Mdm2/MdmX complementation, luminescence. shares compounds with HIF-2a inh;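 active = mean inhibition of the luminescence signal across two replicates at or above 26 percent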
Target sequence (O15151 whole entry, looked up): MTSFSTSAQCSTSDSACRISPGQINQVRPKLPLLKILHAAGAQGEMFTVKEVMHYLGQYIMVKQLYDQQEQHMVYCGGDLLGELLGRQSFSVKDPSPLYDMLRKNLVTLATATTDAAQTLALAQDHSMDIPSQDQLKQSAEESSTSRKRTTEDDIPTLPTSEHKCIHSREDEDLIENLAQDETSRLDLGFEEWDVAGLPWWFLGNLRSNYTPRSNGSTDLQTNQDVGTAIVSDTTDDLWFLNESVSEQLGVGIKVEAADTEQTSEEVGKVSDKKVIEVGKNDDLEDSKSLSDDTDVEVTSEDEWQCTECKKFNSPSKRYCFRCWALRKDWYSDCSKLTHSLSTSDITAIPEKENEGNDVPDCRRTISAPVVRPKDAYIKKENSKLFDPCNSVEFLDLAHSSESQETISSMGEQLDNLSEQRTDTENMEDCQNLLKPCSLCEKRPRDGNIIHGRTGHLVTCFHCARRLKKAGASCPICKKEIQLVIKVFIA
Target sequence (Q00987 whole entry, looked up): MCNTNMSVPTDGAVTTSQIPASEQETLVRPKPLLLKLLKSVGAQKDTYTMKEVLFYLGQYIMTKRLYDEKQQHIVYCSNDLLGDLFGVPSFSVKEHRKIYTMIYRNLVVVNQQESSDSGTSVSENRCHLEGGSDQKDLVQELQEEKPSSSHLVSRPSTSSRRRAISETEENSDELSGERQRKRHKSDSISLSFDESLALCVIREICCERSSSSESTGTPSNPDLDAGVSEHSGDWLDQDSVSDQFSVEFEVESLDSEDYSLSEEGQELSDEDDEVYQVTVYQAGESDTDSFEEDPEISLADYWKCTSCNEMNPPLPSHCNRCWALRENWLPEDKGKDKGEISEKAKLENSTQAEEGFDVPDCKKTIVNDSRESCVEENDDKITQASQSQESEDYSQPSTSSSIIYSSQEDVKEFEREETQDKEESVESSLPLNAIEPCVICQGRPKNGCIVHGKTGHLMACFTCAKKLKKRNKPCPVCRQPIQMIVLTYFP
HIF-2a conf: HIF-2a inhibition, single concentration confirmation; inhibition, % at 18.8 µM; 786-0 RCC cells, HIF-2a luciferase reporter luminescence, overnight; 1,800 compounds, 56% hits; shares compounds with HIF-2a inh;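 active = mean inhibition across four replicates of at least 40 percent at the single tested concentration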
HIF-1a counter: HIF-1a inhibition counter-screen for HIF-2a hits; shares compounds with HIF-2a inh; MiaPaCa-2 HIF-1a luciferase reporter, desferoxamine, overnight; inhibition, % at 18.8 µM; 1,800 compounds, 72% hits; AID 651589;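 active = mean inhibition of the reporter signal across four replicates at the single tested dose of 50% or more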
Hits are given with their value; . = inactive; / = not tested or not shown. Sampled rows, rich in hits. Any-hit rate of the full collection: about 4%.

SMILES	TROY NFkB inh	TWEAK-Fn14 inh	CF NFkB block	HIF-2a inh	Peg3 promoter	KKLEB cytotox	HIF-2a conf	HIF-1a counter	others
O=C(CCl)N(c1ccccc1)c1c[nH]c2ccccc12	.	69	64	73	86	-54	53	104	Mdm2-MdmX confirm=103
CC(=O)n1cc(N(C(=O)CCl)c2ccccc2)c2ccccc21	.	66	90	84	.	-95	95	106	Mdm2-MdmX confirm=103
Cc1ncc(CO)c(CNc2ccc(-c3nc4ccccc4[nH]3)cc2)c1O	.	.	.	.	.	.	/	/
CCOc1ccc2nc(Cl)c(C3CC(c4ccco4)=NN3S(C)(=O)=O)cc2c1 (stereo not given)	57	.	.	45	.	.	.	.
Cc1cc2c(c(C#N)c1C)NC=NC2C (stereo not given)	.	.	.	.	.	.	/	/
NC(=O)c1ccc(NC(=O)CCc2nc3ccccc3s2)cc1	.	.	.	.	.	.	/	/
Cc1oc(-c2cccc(Cl)c2)nc1CSCC(=O)O	.	.	.	43	.	.	.	.
Cc1cc(C)cc(C(=O)NC(=S)Nc2ccc(-c3cc4ccccc4oc3=O)cc2)c1	57	.	57	82	.	-57	76	.
Cc1cc2[nH]c3ccccc3c2c(C)n1	.	.	.	.	.	.	/	/
C=CCn1cccc(/C=C/C(=O)c2ccc(C(C)(C)C)cc2)c1=S	.	.	.	70	102	-52	61	105
C/C(=N\NC(=O)C(c1ccccc1)c1ccccc1)c1ccc(O)cc1	.	.	.	.	.	.	/	/
N=c1n(CC(=O)c2ccc(Br)cc2)c2ccccc2n1Cc1ccccc1	.	.	.	.	99	.	/	/	Mdm2-MdmX confirm=102
Cc1cc(C)cc(CC(=O)N2CCC2(C)C(=O)NS(=O)(=O)c2cccc(OC(F)F)c2)c1 (stereo not given)	.	.	.	.	.	.	/	/
CCC(=O)Nc1cccc(C(=O)/C=C/c2ccccc2)c1	.	65	.	44	102	.	.	101
COc1ccc(/C=C/C(=O)C(C(N)=O)=C2SCCS2)cc1	.	.	.	.	.	.	/	/
Cc1ccccc1-n1nc(C(=O)c2cccs2)cc(-c2nc3ccccc3[nH]2)c1=N	.	.	.	.	.	.	/	/
COc1ccc(NC(=O)CSc2nnc(NC(=O)C3CCC3)s2)c(OC)c1	.	.	.	.	.	.	/	/
Cc1[nH]n(-c2ccccc2)c(=O)c1/C=N/Nc1nncc(-c2ccccc2)n1	.	.	.	.	.	.	/	/	Mdm2-MdmX confirm=84
COc1ccc2ccccc2c1CNC(C)c1ccccc1 (stereo not given)	.	.	.	.	.	.	/	/
CCc1[nH]nc2c1C(c1ccc(Br)s1)C(C#N)=C(N)O2 (stereo not given)	.	.	.	41	.	.	.	.
O=C(NCc1ccccc1)c1cc(C2COCCN2C(=O)CCc2ccccc2)on1 (stereo not given)	.	.	.	.	.	.	/	/
CCn1c(/C=C/Nc2ccccc2)[n+](CC)c2cc(Cl)c(Cl)cc21	.	.	.	68	104	.	.	88
Cc1cc(C)n(-c2nc(N(c3ccccc3)c3ccccc3)nc(-n3nc(C)cc3C)n2)n1	.	106	64	.	108	-53	/	/	Mdm2-MdmX confirm=103
O=C(Nc1ccc(-c2nc3cccnc3s2)cc1)C1CCCO1 (stereo not given)	60	99	.	58	.	.	69	.
O=C(Nc1ccc(N2CCOCC2)cc1)c1cnccn1	60	81	.	53	59	.	71	.
SMILES	TROY NFkB inh	TWEAK-Fn14 inh	CF NFkB block	HIF-2a inh	Peg3 promoter	KKLEB cytotox	HIF-2a conf	HIF-1a counter	others
CCn1nnc2cc(C(=O)Nc3cc(Cl)ccc3C)ccc21	.	.	.	.	.	.	/	/
Cc1ccccc1NC1=C/C(=N\S(=O)(=O)c2cccs2)c2ccccc2C1=O	67	102	94	93	102	-93	/	/	Mdm2-MdmX confirm=103
CC(=O)c1c(C)[nH]c(C(=O)Nc2ccc(C)cn2)c1C	67	95	.	46	.	.	60	56
OCCOCCNc1ncnc2c1cnn2-c1ccc(Cl)cc1	.	.	.	.	.	.	/	/
Cc1ccccc1CS(=O)(=O)c1ncc(Cl)c(C(=O)Nc2ccc(F)cc2)n1	78	82	89	93	108	-99	74	51	Mdm2-MdmX confirm=103
COc1ccc(CCNC(=O)c2ccc(CS(=O)(=O)c3ccc(Cl)cc3)o2)cc1OC	.	.	.	.	.	.	/	/
CN(C)CCNC(=O)c1coc(=O)c(Br)c1	.	.	.	.	.	.	/	/
O=C(Nc1ccc(F)cc1)c1nc(S(=O)(=O)Cc2ccccc2)ncc1Cl	69	79	101	86	100	-75	99	60	Mdm2-MdmX confirm=102
Cc1nnc(NC(=O)c2nc(S(=O)(=O)Cc3ccccc3)ncc2Cl)s1	.	91	83	64	110	.	.	106
COc1ccc2c(CC(=O)Nc3nc(C)cs3)coc2c1	.	.	.	.	.	.	/	/
OCCCn1c(CCNc2nc(-c3ccc(Cl)cc3)cs2)nc2cc(C(F)(F)F)ccc21	.	.	.	.	.	.	/	/
CCCOc1ccc(C(=O)Nc2cccnc2)cc1	.	.	.	.	.	.	/	/
COc1ccc(N2CCN(CCNC(=O)c3ccc4c(c3)[nH]c(=S)n3c5ccccc5nc43)CC2)cc1	.	.	.	.	84	.	/	/	Mdm2-MdmX confirm=99
COc1ccc([C@H]2C[C@@H](n3cc(COC(=O)c4ccccc4)nn3)[C@H](O)CN2Cc2cccs2)cc1	.	.	.	.	.	.	/	/
O=C(NCc1ccc(F)cc1)c1cccc2c1C(=O)c1ccc(N3CCC(Cc4ccccc4)CC3)cc1S2(=O)=O	.	.	.	.	.	.	/	/
COc1ccc(-c2cnc3c(NC=O)cc(-c4cccc(NS(C)(=O)=O)c4)cn23)cc1OC	.	.	93	51	69	-62	79	.
CN(C)CCCN(C(=O)c1ccc(S(=O)(=O)N2CCc3ccccc32)cc1)c1nc2ccc(F)cc2s1	.	.	.	.	.	.	/	/
COc1cccc(CNC(=O)COC(=O)c2nc(Cl)c(Cl)c(Cl)c2Cl)c1	.	94	.	58	90	.	.	.
CCCN(C(=O)CSCc1ccccc1C)c1c(N)n(Cc2ccccc2)c(=O)[nH]c1=O	.	.	.	.	.	.	/	/
C[C@H](NC(=O)c1nc[nH]c1C(=O)NCc1ccc(CNC(=O)OC(C)(C)C)cc1)c1ccccc1	.	.	.	.	.	.	/	/
